The structures appear in SMILES notation.

We go through seven compounds from ChEMBL document CHEMBL2218924, “A broad activity screen in support of a chemogenomic map for kinase signalling research and drug discovery” (Biochem J, 2013).

In experiment [1] the target is Serine/threonine-protein kinase PAK 4 (Homo sapiens) (UniProt O96013). The conditions noted are these: at 1 µM.
For experiment [2] the target is unchanged. The conditions noted are these: at 10 µM.
The target in experiment [3] is Serine/threonine-protein kinase PAK 5 (Homo sapiens) (UniProt Q9P286). The note with it: at 1 µM.
For experiment [4] the target is unchanged. The conditions noted are these: at 10 µM.
Experiment [5] has as its target Serine/threonine-protein kinase PAK 6 (Homo sapiens) (UniProt Q9NQU5). The conditions noted are these: at 1 µM.
Experiment [6] shares this target. The conditions noted are these: at 10 µM.
Experiment [7] concerns the target PAS domain-containing serine/threonine-protein kinase (Homo sapiens) (UniProt Q96RG2). The conditions noted are these: at 10 µM.
Experiment [8] has as its target Activated CDC42 kinase 1 (Homo sapiens) (UniProt Q07912). The note with it: at 1 µM.
Experiment [9] shares this target. The note with it: at 10 µM.
The target in experiment [10] is ALK tyrosine kinase receptor (Homo sapiens) (UniProt Q9UM73). The note with it: at 1 µM.
Sequence of ALK tyrosine kinase receptor (Homo sapiens) (Q9UM73 19-1620 limits assumed): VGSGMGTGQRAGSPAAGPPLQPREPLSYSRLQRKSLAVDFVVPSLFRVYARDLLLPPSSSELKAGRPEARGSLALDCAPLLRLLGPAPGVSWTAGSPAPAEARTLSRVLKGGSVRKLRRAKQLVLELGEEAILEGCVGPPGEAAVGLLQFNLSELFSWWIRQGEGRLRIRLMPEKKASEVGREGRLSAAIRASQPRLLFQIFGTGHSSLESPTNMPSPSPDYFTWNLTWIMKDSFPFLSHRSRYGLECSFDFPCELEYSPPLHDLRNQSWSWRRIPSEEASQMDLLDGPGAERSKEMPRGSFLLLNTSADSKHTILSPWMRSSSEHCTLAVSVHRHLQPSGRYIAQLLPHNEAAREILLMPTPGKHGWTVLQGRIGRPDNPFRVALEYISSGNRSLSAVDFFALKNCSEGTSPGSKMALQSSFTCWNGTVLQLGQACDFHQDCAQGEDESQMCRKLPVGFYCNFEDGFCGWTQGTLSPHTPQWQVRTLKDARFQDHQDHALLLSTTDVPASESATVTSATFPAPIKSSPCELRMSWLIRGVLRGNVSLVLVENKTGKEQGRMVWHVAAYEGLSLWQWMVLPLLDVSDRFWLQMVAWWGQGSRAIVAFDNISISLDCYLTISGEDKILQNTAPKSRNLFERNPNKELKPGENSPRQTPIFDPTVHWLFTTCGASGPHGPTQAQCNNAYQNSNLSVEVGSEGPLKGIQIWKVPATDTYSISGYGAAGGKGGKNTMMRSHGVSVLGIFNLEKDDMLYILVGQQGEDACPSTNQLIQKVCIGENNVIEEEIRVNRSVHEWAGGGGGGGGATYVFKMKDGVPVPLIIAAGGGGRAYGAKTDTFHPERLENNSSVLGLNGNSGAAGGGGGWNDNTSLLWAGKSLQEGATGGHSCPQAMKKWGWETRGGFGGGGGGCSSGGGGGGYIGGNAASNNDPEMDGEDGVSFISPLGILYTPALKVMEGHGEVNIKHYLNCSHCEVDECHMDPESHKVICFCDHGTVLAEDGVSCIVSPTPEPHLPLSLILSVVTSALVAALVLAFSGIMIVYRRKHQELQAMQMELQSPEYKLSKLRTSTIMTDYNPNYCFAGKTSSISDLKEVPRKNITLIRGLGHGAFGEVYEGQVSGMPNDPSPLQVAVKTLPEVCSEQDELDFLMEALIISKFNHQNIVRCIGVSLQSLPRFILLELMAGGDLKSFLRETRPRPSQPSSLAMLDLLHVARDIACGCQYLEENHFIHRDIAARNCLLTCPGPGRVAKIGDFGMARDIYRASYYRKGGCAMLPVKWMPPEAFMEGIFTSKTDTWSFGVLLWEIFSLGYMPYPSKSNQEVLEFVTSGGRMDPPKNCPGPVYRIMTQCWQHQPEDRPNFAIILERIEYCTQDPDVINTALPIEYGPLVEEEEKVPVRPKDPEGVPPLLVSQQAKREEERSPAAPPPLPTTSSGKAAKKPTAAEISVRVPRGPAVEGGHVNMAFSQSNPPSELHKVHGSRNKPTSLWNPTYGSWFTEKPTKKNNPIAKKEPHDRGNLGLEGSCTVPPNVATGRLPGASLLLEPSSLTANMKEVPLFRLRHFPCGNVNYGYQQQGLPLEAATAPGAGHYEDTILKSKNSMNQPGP
For experiment [11] the target is unchanged. The conditions noted are these: at 10 µM.
The target of experiment [12] is T1, Activin receptor type-1B (Homo sapiens) (UniProt P36896).
T1 sequence (whole entry): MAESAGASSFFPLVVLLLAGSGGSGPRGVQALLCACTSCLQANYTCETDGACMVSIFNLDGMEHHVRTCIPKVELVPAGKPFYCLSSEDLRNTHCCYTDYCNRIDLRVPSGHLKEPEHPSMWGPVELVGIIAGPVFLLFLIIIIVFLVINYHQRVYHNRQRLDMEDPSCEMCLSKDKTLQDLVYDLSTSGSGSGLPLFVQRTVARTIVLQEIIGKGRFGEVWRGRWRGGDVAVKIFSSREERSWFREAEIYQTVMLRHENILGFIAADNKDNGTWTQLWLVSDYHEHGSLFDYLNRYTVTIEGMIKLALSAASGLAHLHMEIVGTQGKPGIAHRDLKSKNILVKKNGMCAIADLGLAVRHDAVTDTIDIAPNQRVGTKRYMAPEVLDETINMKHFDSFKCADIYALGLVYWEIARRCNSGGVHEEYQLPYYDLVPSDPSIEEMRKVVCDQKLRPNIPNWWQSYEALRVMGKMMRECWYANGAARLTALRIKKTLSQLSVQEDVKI
The conditions noted are these: at 1 µM.

The target of experiment [13] is T1, Activin receptor type-1B (Homo sapiens). The conditions noted are these: at 10 µM.
The target in experiment [14] is T2, AMP-activated protein kinase (AMPK) alpha-1/beta-1/gamma-1 (Homo sapiens) (UniProt P54619+Q9Y478+Q13131). The note with it: at 1 µM.
Experiment [15] has as its target T2, AMP-activated protein kinase (AMPK) alpha-1/beta-1/gamma-1 (Homo sapiens). The note with it: at 10 µM.
Experiment [16] deals with T3, AMP-activated protein kinase, AMPK (Homo sapiens) (UniProt P54646+O43741+P54619+Q9UGJ0+Q9Y478+Q13131+Q9UGI9). The note with it: at 1 µM.
Experiment [17] deals with T3, AMP-activated protein kinase, AMPK (Homo sapiens). The note with it: at 10 µM.
Experiment [18] addresses T4, NUAK family SNF1-like kinase 1 (Homo sapiens) (UniProt O60285).
T4 sequence (whole entry): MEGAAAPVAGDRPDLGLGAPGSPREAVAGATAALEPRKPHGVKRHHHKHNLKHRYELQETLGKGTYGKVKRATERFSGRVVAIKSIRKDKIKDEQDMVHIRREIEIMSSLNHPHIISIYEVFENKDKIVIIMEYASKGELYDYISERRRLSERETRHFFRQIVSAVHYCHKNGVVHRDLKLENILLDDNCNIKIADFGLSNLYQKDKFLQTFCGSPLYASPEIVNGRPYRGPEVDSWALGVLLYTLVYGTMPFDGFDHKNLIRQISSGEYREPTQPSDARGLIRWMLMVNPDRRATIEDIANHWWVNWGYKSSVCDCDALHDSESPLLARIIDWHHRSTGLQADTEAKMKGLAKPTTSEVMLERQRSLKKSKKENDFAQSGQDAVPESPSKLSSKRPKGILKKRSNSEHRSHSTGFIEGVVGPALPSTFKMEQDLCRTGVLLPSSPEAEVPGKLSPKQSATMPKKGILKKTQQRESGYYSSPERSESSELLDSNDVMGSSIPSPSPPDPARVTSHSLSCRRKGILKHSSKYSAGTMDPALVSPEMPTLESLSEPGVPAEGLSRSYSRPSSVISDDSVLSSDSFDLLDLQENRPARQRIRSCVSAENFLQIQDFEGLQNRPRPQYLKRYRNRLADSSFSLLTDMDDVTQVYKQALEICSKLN
The conditions noted are these: at 1 µM.

The target of experiment [19] is T4, NUAK family SNF1-like kinase 1 (Homo sapiens). The note with it: at 10 µM.
In experiment [20] the target is T5, Mitogen-activated protein kinase kinase kinase 5 (Homo sapiens) (UniProt Q99683).
T5 sequence (whole entry): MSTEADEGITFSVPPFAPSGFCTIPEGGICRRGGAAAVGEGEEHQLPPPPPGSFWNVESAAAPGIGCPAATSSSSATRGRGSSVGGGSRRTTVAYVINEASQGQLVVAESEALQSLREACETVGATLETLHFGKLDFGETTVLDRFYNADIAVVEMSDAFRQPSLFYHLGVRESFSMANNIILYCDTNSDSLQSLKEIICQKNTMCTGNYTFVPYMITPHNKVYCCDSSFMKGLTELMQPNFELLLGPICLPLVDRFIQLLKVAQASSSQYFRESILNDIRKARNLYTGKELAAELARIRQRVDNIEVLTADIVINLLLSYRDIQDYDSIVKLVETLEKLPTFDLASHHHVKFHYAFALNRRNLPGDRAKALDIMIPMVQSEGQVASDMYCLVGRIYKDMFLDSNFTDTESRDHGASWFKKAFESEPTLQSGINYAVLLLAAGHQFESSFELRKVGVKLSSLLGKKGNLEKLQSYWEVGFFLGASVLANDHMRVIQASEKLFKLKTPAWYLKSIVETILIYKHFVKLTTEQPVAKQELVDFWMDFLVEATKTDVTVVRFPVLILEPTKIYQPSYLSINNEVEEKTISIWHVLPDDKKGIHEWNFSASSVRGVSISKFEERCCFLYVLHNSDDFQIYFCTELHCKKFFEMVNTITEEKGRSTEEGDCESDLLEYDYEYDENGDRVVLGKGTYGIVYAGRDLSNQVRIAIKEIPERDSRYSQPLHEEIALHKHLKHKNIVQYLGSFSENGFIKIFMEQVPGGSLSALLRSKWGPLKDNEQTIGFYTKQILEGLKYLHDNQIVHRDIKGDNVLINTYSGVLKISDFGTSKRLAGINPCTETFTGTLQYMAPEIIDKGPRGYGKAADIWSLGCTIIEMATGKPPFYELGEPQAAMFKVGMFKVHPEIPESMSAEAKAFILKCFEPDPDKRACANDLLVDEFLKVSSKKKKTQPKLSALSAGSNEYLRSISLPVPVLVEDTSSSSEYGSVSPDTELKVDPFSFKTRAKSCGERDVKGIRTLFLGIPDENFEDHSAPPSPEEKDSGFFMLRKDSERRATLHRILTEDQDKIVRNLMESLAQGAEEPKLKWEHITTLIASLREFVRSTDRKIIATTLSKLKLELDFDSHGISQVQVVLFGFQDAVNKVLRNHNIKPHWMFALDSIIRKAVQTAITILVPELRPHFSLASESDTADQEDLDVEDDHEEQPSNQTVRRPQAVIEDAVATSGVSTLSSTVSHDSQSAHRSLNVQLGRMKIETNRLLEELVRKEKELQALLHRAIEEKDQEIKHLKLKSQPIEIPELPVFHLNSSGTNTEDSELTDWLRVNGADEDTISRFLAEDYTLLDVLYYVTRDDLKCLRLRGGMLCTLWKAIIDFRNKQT
The conditions noted are these: at 1 µM.

Sequence of Serine/threonine-protein kinase PAK 4 (Homo sapiens) (O96013 whole entry, looked up): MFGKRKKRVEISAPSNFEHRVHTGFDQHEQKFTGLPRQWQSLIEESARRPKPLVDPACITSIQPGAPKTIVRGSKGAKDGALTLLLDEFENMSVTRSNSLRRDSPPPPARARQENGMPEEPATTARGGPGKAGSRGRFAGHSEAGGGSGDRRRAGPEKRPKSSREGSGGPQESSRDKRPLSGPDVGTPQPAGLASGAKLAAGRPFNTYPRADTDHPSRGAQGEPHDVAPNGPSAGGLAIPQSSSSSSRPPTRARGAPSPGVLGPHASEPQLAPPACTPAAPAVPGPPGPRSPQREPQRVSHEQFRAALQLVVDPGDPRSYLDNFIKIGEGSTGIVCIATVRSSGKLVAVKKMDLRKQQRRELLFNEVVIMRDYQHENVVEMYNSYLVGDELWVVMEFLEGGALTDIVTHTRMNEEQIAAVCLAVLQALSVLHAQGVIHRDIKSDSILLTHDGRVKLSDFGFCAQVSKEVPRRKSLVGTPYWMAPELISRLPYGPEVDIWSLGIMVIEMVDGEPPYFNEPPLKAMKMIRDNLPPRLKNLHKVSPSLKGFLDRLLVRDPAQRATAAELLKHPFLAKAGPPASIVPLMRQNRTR
Sequence of Activated CDC42 kinase 1 (Homo sapiens) (Q07912 whole entry, looked up): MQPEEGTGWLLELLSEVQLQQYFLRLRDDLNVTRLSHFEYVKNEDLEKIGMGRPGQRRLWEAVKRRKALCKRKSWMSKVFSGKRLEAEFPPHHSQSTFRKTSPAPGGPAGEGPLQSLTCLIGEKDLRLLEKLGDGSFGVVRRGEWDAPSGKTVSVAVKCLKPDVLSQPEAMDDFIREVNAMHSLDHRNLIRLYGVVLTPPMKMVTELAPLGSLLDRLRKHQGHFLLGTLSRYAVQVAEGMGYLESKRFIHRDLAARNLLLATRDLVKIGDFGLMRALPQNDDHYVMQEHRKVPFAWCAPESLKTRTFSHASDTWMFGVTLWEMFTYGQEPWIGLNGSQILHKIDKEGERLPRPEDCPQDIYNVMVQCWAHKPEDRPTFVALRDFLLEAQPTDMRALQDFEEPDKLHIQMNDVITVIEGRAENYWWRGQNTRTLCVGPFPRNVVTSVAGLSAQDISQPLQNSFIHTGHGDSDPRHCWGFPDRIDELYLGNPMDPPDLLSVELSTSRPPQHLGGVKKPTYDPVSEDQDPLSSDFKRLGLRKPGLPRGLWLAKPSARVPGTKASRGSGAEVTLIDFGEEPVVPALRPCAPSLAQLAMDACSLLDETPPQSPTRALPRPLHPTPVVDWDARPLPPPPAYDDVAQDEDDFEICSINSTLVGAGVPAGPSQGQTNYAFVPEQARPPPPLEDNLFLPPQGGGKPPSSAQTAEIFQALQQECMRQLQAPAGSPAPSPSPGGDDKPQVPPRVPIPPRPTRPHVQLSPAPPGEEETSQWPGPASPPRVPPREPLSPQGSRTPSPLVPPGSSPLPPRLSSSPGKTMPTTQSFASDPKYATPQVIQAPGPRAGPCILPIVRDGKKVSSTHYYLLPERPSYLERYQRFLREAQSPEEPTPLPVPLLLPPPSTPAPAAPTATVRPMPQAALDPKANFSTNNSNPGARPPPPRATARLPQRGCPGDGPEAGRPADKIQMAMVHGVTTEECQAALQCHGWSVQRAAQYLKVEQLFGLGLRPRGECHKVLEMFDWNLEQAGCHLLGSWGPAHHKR
Sequence of PAS domain-containing serine/threonine-protein kinase (Homo sapiens) (Q96RG2 whole entry, the tested form may be a part): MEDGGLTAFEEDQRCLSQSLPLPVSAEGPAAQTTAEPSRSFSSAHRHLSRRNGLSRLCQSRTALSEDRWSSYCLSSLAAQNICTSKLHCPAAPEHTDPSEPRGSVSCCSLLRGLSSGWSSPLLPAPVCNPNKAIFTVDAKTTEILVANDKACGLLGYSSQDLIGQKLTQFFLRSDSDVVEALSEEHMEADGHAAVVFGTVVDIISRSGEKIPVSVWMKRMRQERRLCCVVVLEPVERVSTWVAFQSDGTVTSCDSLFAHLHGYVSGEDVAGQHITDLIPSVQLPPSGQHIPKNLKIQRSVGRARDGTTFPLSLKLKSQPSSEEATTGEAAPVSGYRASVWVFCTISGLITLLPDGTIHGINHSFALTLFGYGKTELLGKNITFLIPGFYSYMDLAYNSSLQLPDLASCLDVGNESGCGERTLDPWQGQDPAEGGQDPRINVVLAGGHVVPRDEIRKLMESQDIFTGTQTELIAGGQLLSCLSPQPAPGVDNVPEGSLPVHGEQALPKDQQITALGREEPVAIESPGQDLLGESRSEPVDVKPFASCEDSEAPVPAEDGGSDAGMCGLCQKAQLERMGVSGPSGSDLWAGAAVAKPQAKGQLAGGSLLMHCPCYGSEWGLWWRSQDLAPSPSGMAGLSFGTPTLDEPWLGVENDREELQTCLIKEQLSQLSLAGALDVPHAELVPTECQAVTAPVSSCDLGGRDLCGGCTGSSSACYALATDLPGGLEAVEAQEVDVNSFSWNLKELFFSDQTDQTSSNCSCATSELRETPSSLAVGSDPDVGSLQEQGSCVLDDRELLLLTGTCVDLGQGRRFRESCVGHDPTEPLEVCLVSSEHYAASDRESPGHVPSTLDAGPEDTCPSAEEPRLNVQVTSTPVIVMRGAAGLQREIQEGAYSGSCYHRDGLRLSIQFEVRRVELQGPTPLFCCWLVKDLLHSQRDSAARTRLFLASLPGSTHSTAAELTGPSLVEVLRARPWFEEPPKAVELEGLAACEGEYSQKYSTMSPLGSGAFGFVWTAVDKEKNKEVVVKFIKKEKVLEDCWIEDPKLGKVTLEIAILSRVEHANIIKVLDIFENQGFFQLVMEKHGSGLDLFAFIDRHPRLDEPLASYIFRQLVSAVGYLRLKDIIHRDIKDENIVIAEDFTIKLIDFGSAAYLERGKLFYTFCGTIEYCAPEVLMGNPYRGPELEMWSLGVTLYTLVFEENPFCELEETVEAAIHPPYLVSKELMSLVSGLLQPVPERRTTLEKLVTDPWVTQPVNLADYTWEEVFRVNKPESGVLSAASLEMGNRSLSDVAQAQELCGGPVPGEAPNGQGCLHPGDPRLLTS

`CN(C)c1ccc(/C=C2\C(=O)Nc3ccccc32)cc1`: the residual activity worked out at 100% in [1]; 83% in experiment [2]; 95% in [3]; 77% in experiment [4]; 83% in [5]; 77% in [6]. In addition, the residual activity in experiment [7] is 23%; in [8], 89%; in [9] it was 62%; in experiment [10] it was 80%; in experiment [11], 27%; in [12], 127%. Besides, the residual activity in [13] worked out at 105%; in experiment [14] it was 92%; in [15] it was 50%; in experiment [16], 97%; in experiment [17] it was 56%; in experiment [18], 93%. Also, the residual activity in experiment [19] worked out at 80%; in [20], 92%.

As for `O=C1Nc2ccc(Br)cc2/C1=C\c1cc2c([nH]1)CCCC2`, the residual activity in experiment [1] was found to be 84%; in experiment [2] it was 77%; in experiment [4], 105%; in [7], 98%; in [8], 54%; in experiment [9], 50%. The residual activity in experiment [10] was determined as 76%; in [11] it was 112%; in experiment [12], 112%; in experiment [13], 101%; in experiment [14], 76%; in [15], 60%. The residual activity amounted to 70% in experiment [18] and 74% in [19].

As to `COc1cc2ncnc(N3CCN(C(=O)Nc4ccc(Oc5ccccc5)cc4)CC3)c2cc1OC`, the residual activity in [1] turned out to be 94%; in experiment [2], 84%; in experiment [3] it was 91%; in [4] it was 122%; in [5], 112%; in experiment [8], 68%. For the same compound, the residual activity in [9] was 54%; in experiment [10], 73%; in experiment [11] it was 49%; in experiment [12] it was 104%; in [13], 97%; in experiment [14], 79%. The residual activity in experiment [15] stood at 97%; in experiment [16], 99%; in experiment [17], 101%; in [18] it was 107%; in [19], 82%; in experiment [20], 79%.

On to `Nc1cccc(-c2cc3c(Oc4cccc(O)c4)ncnc3[nH]2)c1`, for which the residual activity in [1] amounted to 63%; in experiment [2], 19%; in experiment [3], 87%; in experiment [4], 31%; in experiment [5], 86%; in [6] it was 48%. Also, the residual activity is 101% in experiment [7]; 10% in experiment [8]; -1% in [9]; 42% in [10]; 8% in [11]; 72% in experiment [12]. Moreover, the residual activity came to 36% in [13]; 53% in experiment [14]; 13% in experiment [15]; 54% in experiment [16]; 15% in [17]; 31% in [18]. Also, the residual activity was found to be 7% in [19] and 96% in experiment [20].

With `CN(C)CCCn1cc(C2=C(c3c[nH]c4ccccc34)C(=O)NC2=O)c2ccccc21`, the residual activity in [1] was determined as 102%; in experiment [2], 75%; in [3], 88%; in experiment [4], 77%; in experiment [6] it was 78%; in experiment [7], 18%. Also, the residual activity in experiment [8] is 112%; in experiment [9], 45%; in experiment [12] it was 119%; in experiment [13], 76%; in experiment [14], 44%; in experiment [15] it was 10%. For the same compound, the residual activity in experiment [16] was determined as 26%; in experiment [17], 4%; in experiment [18], 35%; in experiment [19], 11%.

Turning to `c1ccc(-c2n[nH]cc2-c2ccnc3ccccc23)nc1`, the residual activity in experiment [1] was 98%; in [2] it was 90%; in experiment [3], 92%; in [4], 104%; in experiment [7], 82%; in experiment [8] it was 77%. Also, the residual activity in experiment [9] was 50%; in experiment [10], 85%; in experiment [11], 105%; in experiment [12] it was -3%; in experiment [13], -4%; in [14], 86%. Further, the residual activity in [15] stood at 76%; in experiment [16], 101%; in [17] it was 81%; in [18], 99%; in experiment [19] it was 90%; in experiment [20] it was 98%.

Take `COc1ccc(C(=O)Nc2sc3c(c2C(N)=O)CCCC3)cc1OC`: the residual activity was 92% in experiment [1]; 86% in experiment [2]; 104% in experiment [3]; 116% in experiment [4]; 95% in [5]; 93% in [6]. Further, the residual activity was 90% in experiment [7]; 77% in experiment [8]; 54% in [9]; 56% in experiment [10]; 72% in experiment [11]; 83% in experiment [13]. In addition, the residual activity in experiment [14] was 90%; in experiment [15], 78%; in experiment [16], 93%; in experiment [17] it was 75%; in experiment [18] it was 87%; in experiment [19] it was 75%. For the same compound, the residual activity in experiment [20] is 114%.
